This passage reports composite z-score and z-score results from PubChem BioAssay.

Calls of active or inactive are those of the source.

Test [1] has as its system Plasmodium falciparum Sir2 (PF13_0152, Sir2A). Description: Plasmodium falciparum Sir2A binding compounds – biochemical, small-molecule microarray, 635 nm fluorescence, primary screen (AID 1098).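 Also: score merges spot fluorescence intensity with its signal-to-noise ratio.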 Particulars: fluorescence 635 nm, higher = more signal.
Test [2] is described as follows: probe aDKK1 binding to arrayed compounds – biochemical, biotinylated probe, 635/667 nm fluorescence, primary screen (AID 1099).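 Also: score merges 667nm spot fluorescence with signal to noise across triplicate slides.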 The note with it: small-molecule microarray, higher = more signal.
The nature of test [3]: probe aCHRDL2 binding to arrayed compounds – biochemical, biotinylated probe, 635/667 nm fluorescence, primary screen (AID 1100). Particulars: small-molecule microarray, higher = more signal.
Test [4] is described as follows: change in splice reporter luminescence, either direction, cell-based, HEK293, spliceosome inhibition project, primary screen (AID 1101).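 Also: HEK293 cells carrying a splicing-competent luciferase reporter gene; test concentration not given here.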 The note with it: HEK293 splicing luciferase reporter, 24 h, higher = more signal, called active from +8 up or from −8 down. In general terms: In a reporter assay the amount or activity of a reporter protein is the signal.
Test [5] addresses Fibroblast growth factor 10 (Homo sapiens) (UniProt O15520). Nature of the test: compounds binding fibroblast growth factor 10 – biochemical, small-molecule microarray, 635 nm fluorescence, primary screen (AID 1102). Particulars: FGF10 binding, fluorescence 635 nm, higher = more signal.
For test [6], the system named is glycogen synthase kinase-3 (GSK3A per assay name; protocol says GSK3B). Nature of the test: compounds binding glycogen synthase kinase-3 – biochemical, small-molecule microarray, 635 nm fluorescence, GSK3A, primary screen (AID 1103). Also: the record names both GSK3A and GSK3B. The note with it: fluorescence 635 nm, higher = more signal.
Test [7] deals with Epidermal growth factor receptor (Homo sapiens) (UniProt P00533). Nature of the test: compounds binding epidermal growth factor receptor – biochemical, small-molecule microarray, 635 nm fluorescence, primary screen (AID 1104).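 Also: score merges 667 nm emission intensity with spot signal to noise over triplicate slides.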 Particulars: EGFR binding, higher = more signal.
Test [8] concerns the target Follistatin-related protein 3 (Homo sapiens) (UniProt O95633). Nature of the test: compounds binding follistatin-related protein 3 – biochemical, small-molecule microarray, 635 nm fluorescence, primary screen (AID 1105).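 Also: score merges emission near 667 nm and signal to noise per printed spot across three slides.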 Particulars: FSTL3 binding, higher = more signal.
Test [9] concerns the target Dickkopf-related protein 1 (Homo sapiens) (UniProt O94907). Nature of the test: small molecules binding DKK1 protein – biochemical, small-molecule microarray, 635 nm fluorescence scan, primary screen (AID 1106).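 Also: score merges emission near 667 nm with signal to noise over three replicate slides.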 The note with it: higher = more signal.
In test [10] the test system is Inhibin beta A chain (activin A). Description: small molecules binding activin A – biochemical, small-molecule microarray, 635 nm fluorescence scan, primary screen (AID 1107).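 Also: mouse activin A protein probed at 4.33 µg/mL on printed slides; score merges bound-protein fluorescence near 667 nm with spot signal-to-noise.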 Particulars: INHBA, higher = more signal.
Test [11] has as its system Human papillomavirus type 1a protein E7 (residues 44-93). Nature of the test: small molecules binding HPV E7 44-93 – biochemical, small-molecule microarray, residues 44-93, 635 nm fluorescence, primary screen (AID 1108).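 Also: E7 fragment applied at 1 µg/mL in TBST for 1 h at 4 C; score combines spot fluorescence with its signal to noise ratio.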 Particulars: fluorescence 635 nm, higher = more signal.
A short description of test [12]: hepatitis C replication reporter changes, two-sided – Huh7 cells, luciferase reporter, HCV replication inhibitor project, primary screen (AID 1109).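 Also: huh7 hepatoma cells harbouring a luciferase neomycin HCV replicon reporter; luciferase luminescence as measure of HCV replicon replication; test concentration not given here.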 Particulars: Huh7 HCV replicon luciferase reporter, 48 h; higher = more signal.
For test [13], the target named is Left-right determination factor 2 (Homo sapiens) (UniProt O00292). Description: small molecules binding LEFTY2 protein – biochemical, small-molecule microarray, 635 nm fluorescence scan, primary screen (AID 1110). Particulars: higher = more signal.
For test [14], the target named is Calmodulin-1 (Homo sapiens) (UniProt P0DP23). Nature of the test: small molecules binding calmodulin-1 with EGTA – biochemical, small-molecule microarray, Cy5-labelled CALM1, profiling panel (AID 1111).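 Also: labelled calmodulin applied in Tris saline Tween buffer holding calcium plus EGTA and DTT.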 Particulars: Cy5-CALM1 binding fluorescence, higher = more signal.
Test [15] has the same target. Nature of the test: small molecules binding Ca-loaded calmodulin-1 – biochemical, small-molecule microarray, Cy5-labelled CALM1, plus calcium, artefact control for SMM control-protein annotation, profiling panel (AID 1112).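 Also: score merges spot fluorescence with signal to noise from triplicate slides.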 The note with it: Cy5-CALM1 binding fluorescence, higher = more signal.
Test [16] is described as follows: probe aWnt5a binding to arrayed compounds – biochemical, biotinylated probe, 635/667 nm fluorescence, primary screen (AID 1113).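 Also: score merges 667 nm fluorescence intensity with signal-to-noise per printed feature.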 Particulars: small-molecule microarray, higher = more signal.
The nature of test [17]: probe aShh binding to arrayed compounds – biochemical, biotinylated probe, 635/667 nm fluorescence, primary screen (AID 1114).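 Also: probe is biotin-labelled aShh protein from a stem cell growth factor screen; measures binding of labelled protein to compounds printed on the slide; score merges feature fluorescence at 667 nm with signal-to-noise.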 Particulars: small-molecule microarray, higher = more signal.
Test [18] in a line: probe aNog binding to arrayed compounds – biochemical, biotinylated probe, 635/667 nm fluorescence, primary screen (AID 1115).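 Also: probe is biotinylated aNog protein used at 0.15 µg/mL for 1 h at 4 C; z-score combines 667 nm fluorescence of each spot with its signal to noise.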 Particulars: small-molecule microarray, higher = more signal.
The target in test [19] is Torsin-1A-interacting protein 1 (Homo sapiens) (UniProt Q5JTV8). Description: compound microarray binding of lysate hLAP1 – cell lysate, small-molecule microarray, COS7 lysate, 635/667 nm fluorescence, primary screen (AID 1116). Particulars: 635 nm fluorescence, higher = more signal.
The target of test [20] is Alpha-bungarotoxin (Bungarus multicinctus) (UniProt P60615). Description: compounds binding labelled alpha-BTX control protein – biochemical, small-molecule microarray, Alexa647 label, 635/667 nm fluorescence, artefact control for SMM control protein annotation, profiling panel (AID 1117). The note with it: alpha-BTX-A647 binding fluorescence, higher = more signal.
Sequence of Alpha-bungarotoxin (Bungarus multicinctus) (P60615 whole entry, looked up): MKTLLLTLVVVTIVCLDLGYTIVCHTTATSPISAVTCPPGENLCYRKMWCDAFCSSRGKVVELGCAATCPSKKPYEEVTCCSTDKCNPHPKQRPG

Sequence of Fibroblast growth factor 10 (Homo sapiens) (O15520 whole entry, looked up): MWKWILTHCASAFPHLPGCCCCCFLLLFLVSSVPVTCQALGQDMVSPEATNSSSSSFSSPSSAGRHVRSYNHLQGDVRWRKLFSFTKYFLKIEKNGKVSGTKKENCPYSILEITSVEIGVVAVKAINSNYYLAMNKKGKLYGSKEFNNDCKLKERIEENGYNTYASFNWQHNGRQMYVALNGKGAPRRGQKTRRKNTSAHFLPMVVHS
Sequence of Torsin-1A-interacting protein 1 (Homo sapiens) (Q5JTV8 whole entry, looked up): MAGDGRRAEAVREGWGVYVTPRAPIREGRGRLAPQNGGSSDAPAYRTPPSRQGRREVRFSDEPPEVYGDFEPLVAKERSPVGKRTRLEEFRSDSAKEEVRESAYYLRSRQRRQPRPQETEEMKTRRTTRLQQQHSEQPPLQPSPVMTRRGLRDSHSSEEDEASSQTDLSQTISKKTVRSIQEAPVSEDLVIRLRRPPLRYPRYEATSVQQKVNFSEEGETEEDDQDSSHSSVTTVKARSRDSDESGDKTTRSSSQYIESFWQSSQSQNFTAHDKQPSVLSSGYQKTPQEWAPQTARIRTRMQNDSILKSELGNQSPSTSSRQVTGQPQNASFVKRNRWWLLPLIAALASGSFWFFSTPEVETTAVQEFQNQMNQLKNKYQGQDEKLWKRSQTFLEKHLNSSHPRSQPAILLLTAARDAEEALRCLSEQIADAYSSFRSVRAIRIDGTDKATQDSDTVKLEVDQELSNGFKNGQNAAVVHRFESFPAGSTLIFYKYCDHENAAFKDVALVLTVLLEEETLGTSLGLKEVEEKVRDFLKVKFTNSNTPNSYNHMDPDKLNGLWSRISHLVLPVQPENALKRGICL
Sequence of Left-right determination factor 2 (Homo sapiens) (O00292 whole entry, looked up): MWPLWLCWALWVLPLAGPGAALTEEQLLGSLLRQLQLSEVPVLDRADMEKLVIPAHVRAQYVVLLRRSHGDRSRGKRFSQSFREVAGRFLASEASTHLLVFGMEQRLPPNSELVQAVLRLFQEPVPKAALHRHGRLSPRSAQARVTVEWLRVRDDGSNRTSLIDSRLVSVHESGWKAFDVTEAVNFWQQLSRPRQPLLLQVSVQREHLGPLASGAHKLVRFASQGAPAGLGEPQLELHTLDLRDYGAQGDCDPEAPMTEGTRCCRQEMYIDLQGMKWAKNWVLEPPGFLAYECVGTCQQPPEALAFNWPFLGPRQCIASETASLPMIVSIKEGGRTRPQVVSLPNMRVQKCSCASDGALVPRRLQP
Sequence of Follistatin-related protein 3 (Homo sapiens) (O95633 whole entry, looked up): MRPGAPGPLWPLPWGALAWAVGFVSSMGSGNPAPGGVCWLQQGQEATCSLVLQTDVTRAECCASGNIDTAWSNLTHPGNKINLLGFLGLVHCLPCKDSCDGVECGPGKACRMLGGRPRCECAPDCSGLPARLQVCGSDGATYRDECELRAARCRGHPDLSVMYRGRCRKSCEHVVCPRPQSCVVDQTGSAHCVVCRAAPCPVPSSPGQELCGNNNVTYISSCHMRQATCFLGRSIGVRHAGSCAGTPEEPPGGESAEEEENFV
Sequence of Epidermal growth factor receptor (Homo sapiens) (P00533 whole entry, looked up): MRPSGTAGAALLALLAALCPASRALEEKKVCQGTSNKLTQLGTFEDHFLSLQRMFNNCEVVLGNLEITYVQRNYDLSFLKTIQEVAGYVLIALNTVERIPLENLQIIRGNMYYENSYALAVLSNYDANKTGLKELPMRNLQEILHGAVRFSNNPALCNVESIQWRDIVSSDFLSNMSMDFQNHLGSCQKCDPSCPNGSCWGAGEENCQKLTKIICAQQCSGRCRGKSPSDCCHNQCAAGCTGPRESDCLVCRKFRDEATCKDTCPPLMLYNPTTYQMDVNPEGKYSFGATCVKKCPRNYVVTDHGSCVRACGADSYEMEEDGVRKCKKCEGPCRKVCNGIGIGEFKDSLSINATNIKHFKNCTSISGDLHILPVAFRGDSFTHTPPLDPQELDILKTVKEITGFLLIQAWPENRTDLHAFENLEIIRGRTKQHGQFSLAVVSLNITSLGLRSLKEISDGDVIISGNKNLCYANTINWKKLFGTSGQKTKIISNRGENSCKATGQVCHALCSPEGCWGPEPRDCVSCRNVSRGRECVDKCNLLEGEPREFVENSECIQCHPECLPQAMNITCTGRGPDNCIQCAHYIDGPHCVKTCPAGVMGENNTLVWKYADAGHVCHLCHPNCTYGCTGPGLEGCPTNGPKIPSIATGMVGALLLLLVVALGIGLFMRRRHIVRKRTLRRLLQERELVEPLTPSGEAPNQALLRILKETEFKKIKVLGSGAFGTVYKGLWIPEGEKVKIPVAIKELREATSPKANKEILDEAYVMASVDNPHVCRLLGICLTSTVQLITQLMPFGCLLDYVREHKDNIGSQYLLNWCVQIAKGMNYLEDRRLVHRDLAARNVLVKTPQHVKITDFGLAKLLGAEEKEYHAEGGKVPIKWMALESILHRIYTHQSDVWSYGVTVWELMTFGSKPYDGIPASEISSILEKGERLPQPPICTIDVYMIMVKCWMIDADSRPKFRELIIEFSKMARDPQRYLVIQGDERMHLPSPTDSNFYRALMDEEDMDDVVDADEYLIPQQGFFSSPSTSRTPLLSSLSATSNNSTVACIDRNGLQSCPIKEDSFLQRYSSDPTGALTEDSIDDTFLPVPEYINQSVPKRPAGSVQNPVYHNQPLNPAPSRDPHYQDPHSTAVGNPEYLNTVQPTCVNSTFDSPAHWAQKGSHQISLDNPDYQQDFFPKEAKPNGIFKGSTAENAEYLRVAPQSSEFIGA
Sequence of Dickkopf-related protein 1 (Homo sapiens) (O94907 whole entry, looked up): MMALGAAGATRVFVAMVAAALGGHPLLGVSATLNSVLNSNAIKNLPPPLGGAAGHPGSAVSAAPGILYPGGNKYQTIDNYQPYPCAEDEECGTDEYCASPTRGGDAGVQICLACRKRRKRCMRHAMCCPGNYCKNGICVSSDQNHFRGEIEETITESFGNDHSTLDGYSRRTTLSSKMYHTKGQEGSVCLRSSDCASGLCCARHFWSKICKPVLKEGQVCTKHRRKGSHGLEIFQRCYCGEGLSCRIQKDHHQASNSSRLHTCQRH

As for `CC(C)(C)OC(=O)CC[C@@]12N=C(c3ccc(OCCCO)cc3)O[C@@H]1c1ccccc1N(Cc1ccccc1)C2=O`, the composite z-score in [1] is 0.727; in [2] it was 0.692; in test [3] it was 1.05; in test [5], 0.732; in [6] it was 1.19; in test [7] it was -0.244. Also, the composite z-score is 0.51 in test [8]; 0.117 in test [9]; 1.14 in test [10]; -0.0568 in [11]; -0.202 in [13]; 0.61 in [14]. In addition, the composite z-score in test [15] is 0.621; in test [16] it was -0.0327; in test [17], 0.138; in test [18], 0.943; in test [19], 0.786; in test [20] it was 1.36. Further, the z-score was -0.00084 (inactive) in test [4] and -2.38 in test [12].

With `COc1ccc([Si](C)(C)[C@H]2[C@H](CC(=O)N(CCO)Cc3ccccc3)O[C@@]3(C(=O)N(Cc4cccc(N5C(=O)COc6ccccc65)c4)c4ccccc43)[C@@H]2C)cc1`, the composite z-score in test [1] was 1.29; in test [2] it was -0.209; in test [3] it was 0.202; in test [5] it was 0.963; in test [6] it was 0.183; in test [7], 0.456. The composite z-score was 0.628 in [8]; 0.506 in [9]; 0.702 in [10]; -0.591 in test [11]; 0.962 in [13]; -0.13 in [14]. In addition, the composite z-score in test [15] is -0.408; in [16] it was -0.203; in test [17], 0.564; in test [18], 0.389; in test [19], 0.836; in test [20] it was 1.57. The z-score in test [4] was -2.08 (inactive); in [12], -3.88.

Take `O=C(NCC(F)(F)F)[C@@H]1c2ccccc2C(=O)N(C2Cc3ccccc3C2)[C@H]1c1ccc(CO)cc1`: the composite z-score is 0.23 in test [1]; 0.621 in test [2]; 0.715 in test [3]; -0.691 in test [5]; -0.605 in test [6]; -0.621 in test [7]. Also, the composite z-score is -0.584 in [8]; -0.808 in [9]; 1.03 in test [10]; -1.07 in test [11]; -1.21 in [13]; 0.342 in test [14]. Further, the composite z-score is 1.14 in [15]; -0.129 in [16]; 0.267 in [17]; 0.109 in [18]; 0.179 in [19]; -1.22 in [20]. Besides, the z-score in [4] is -0.658 (inactive); in test [12] it was -0.561.

On to `C=CCC1(CC=C)C[C@H]2CO[C@H](c3ccc(OC)cc3)N2C1=O`, for which the composite z-score in [1] is 0.695; in [2], -0.17; in test [3], 0.317; in test [5], -0.193; in [6], -0.217; in test [7], 0.291. The composite z-score was 0.576 in test [8]; 0.917 in test [9]; 1.55 in [10]; -0.107 in test [11]; 0.447 in test [13]; -1.56 in test [14]. For the same molecule, the composite z-score in test [15] was -2.31; in [16], -0.124; in test [17], -0.271; in [18], -0.0887; in test [19], 0.656; in test [20], 0.278. In addition, the z-score was -0.512 (inactive) in [4] and 0.805 in test [12].

Regarding `O=C1c2ccccc2[C@@]2(Cc3ccccc3N(CC(F)(F)F)C2=O)[C@H](c2ccc(CO)cc2)N1Cc1ccccc1C(F)(F)F`, the composite z-score was -1.84 in [1]; 0.471 in test [2]; 0.957 in test [3]; -0.316 in [5]; -1.41 in test [6]; -0.903 in test [7]. Also, the composite z-score in test [8] is -1.15; in [9], -1.95; in test [10], 1.04; in test [11], -0.713; in [13], -0.888; in [14] it was -0.434. Further, the composite z-score was 0.0123 in test [15]; -0.104 in test [16]; -0.0243 in [17]; 0.673 in test [18]; -0.459 in test [19]; -1.7 in test [20]. Besides, the values for the z-score in test [4] and in [12] were -0.0373 (inactive) and 0.301, respectively.
